From PubChem BioAssay AID1875 (Broad Institute, 2009) come the findings set out here.

The structures appear in SMILES notation. The whole screen tested about 300,000 compounds, of which about 65 (0.02%) were called active. Many of the other results were omitted from the sample, so actives are more common in it than they were. A number with no mark means an inactive call.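 How the source made its calls: active means lowest replicate activity score at least 50, where 100 means six control SD above control mean; inconclusive means lowest score under 50 but half or more replicates reach 50; inactive means the rest.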

The nature of the test: perturbers of mRNA poly(A) processing – luminescence, S. cerevisiae, primary screen (AID 1875).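 Further: yeast exposed to compound for 9 h at 30 °C; higher score means more reporter readthrough which indicates perturbed polyadenylation.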 Conditions: S. cerevisiae SKY197-pL101 polyadenylation reporter, beta-gal luminescence; at 12 µM; stronger effect = higher value; efflux-impaired pdr1/pdr3 knockout yeast; score 100 = 6 SD above DMSO.
`Cc1ccc2nsnc2c1S(=O)(=O)N1CCCC1C(=O)O` (stereo not given): the activity score is 12.1%.

On to `Cc1ccc2nc(SCC(=O)Nc3cccc4ccccc34)nc(=O)n2c1`, for which the activity score is -16.5%.

For `O=C(NCCc1ccccc1)C1CCC(Cn2c(=O)c3ccccc3n(Cc3cccnc3)c2=O)CC1` (stereo not given), the activity score was -5.99%.

`COc1ccc(NC(=O)COc2ccc(C(=O)c3ccc(F)cc3)cc2)cc1S(N)(=O)=O`: the activity score was 7.67%.

For the molecule `CCc1noc(C)c1C(=O)Oc1ccc(N(C)S(=O)(=O)c2ccc(C)c(C)c2)cc1`, the activity score is 0.103%.

Regarding `CN1CCN(C(=O)C(=O)c2cn(CC(=O)N3CCCC3)c3ccccc23)CC1`, the activity score is 17%.

For `COc1ccc(Cl)cc1NC(=O)Cn1nc(-c2ccc(C)cc2)n(C)c1=S`, the activity score was -3.37%.

For the molecule `CCOc1ccc2sc(NS(=O)(=O)c3ccc(N)cc3)nc2c1`, the activity score was -8.96%.

For the molecule `COc1ccc(CNC(=O)c2ccc(Br)s2)cc1OC`, the activity score was 6.38%.

Turning to `COc1cccc(C(=O)Nc2nnc(S(=O)(=O)N3CCOCC3)s2)c1`, the activity score is 16.5%.

For the molecule `CC1CC(NC(=O)/C(C#N)=C/c2ccc[nH]2)CC(C)(C)C1` (stereo not given), the activity score is -5.8%.

`COc1cccc(NC(=O)CC(c2ccc(OC(C)C)cc2)c2ccccc2OC)c1` (stereo not given): the activity score is 10.2%.

With `CCOc1ccc(N2CC(C(=O)NCc3ccccn3)CC2=O)cc1` (stereo not given), the activity score is 9.19%.

Take `C=CCN1C(=O)C2(OCCCO2)c2cccc(Cl)c21`: the activity score was -10.9%.

As to `CC1CCN(CCCn2c(SCC(=O)NC3CCCC3)nc3ccccc3c2=O)CC1`, the activity score was -3.59%.

On to `O=C(NC(Cc1ccccc1)C(=O)N1CCCC(C(F)(F)F)C1)c1ccccc1` (stereo not given), for which the activity score is 5.98%.

As to `Cc1ccc(N(Cc2cc(=O)[nH]c3ccccc23)C(=O)CCl)cc1`, the activity score was 29.9%.

As to `C#CCOCCOCCOCCNc1nc(N2CCN(C(=O)C([C@@H](C)CC)n3cc(C(N)COC(=O)C(F)(F)F)nn3)CC2)nc(N2CCN(C(=O)[C@H](CCCCN)n3cc(C(N)CC(C)C)nn3)CC2)n1` (stereo not given in full), the activity score is -6.03%.

Consider `CCN(CC)c1ccc(C(=O)Nn2c(C)nc3ccccc3c2=O)cc1`, for which the activity score is -0.748%.

On to `COC(=O)c1ccc(SCc2ccccc2)nc1`, for which the activity score is 5.84%.

For `CCc1ccc(-c2nn(-c3ccccc3)cc2CSC(=N)N)cc1`, the activity score is 0.301%.

Consider `CC(C)COP(=O)(c1ccc(N(C)C)cc1)C(Nc1ccccc1)c1cccnc1` (stereo not given), for which the activity score is 9.1%.

Consider `CSc1ncc(C(=O)Nc2ccc(C)cc2C)c(C)n1`, for which the activity score is 2.7%.

Consider `N#Cc1ccc(S(=O)(=O)NCC(=O)OCC(=O)NCCc2ccccc2)cc1`, for which the activity score was 3.63%.

For the molecule `COC(=O)CSc1ccc2nnc(CCNS(=O)(=O)c3ccc(C)cc3)n2n1`, the activity score was 6.76%.

Regarding `COc1ccc(C(=O)N(Cc2ccccc2)c2ccc(C)cc2)cc1S(=O)(=O)N1CCOCC1`, the activity score was -2.8%.

For the molecule `CS(=O)(=O)N(CC(=O)N1CCc2ccccc2C1)c1ccc(Br)cc1`, the activity score is -7.16%.

As for `CC(C)=CC(=O)Nc1nnc(-c2ccc(F)cc2)s1`, the activity score was 24%.

Regarding `Cc1ccc(NC(=O)C(C)c2cccc(C(=O)c3ccccc3)c2)cc1` (stereo not given), the activity score is -5.58%.

In the case of `Cc1ccc(C(=O)NC2CCCC(C)C2C)cc1S(=O)(=O)N1CCCCC1` (stereo not given), the activity score is 0.169%.

Turning to `CC1(C)CCSC(/C=C/c2ccccc2)=N1`, the activity score was 6.99%.

Turning to `CC(C)Cc1nn2c(=O)cc(O)nc2s1`, the activity score was 4.85%.

For the molecule `COc1cccc2cc(C(C)N(CCCN3CCOCC3)C(=O)Nc3ccc(Cl)cc3)oc12` (stereo not given), the activity score is -8.58%.

Take `O=C(CSc1ccccn1)Nc1nc2c(ccc3ccccc32)s1`: the activity score is -14.3%.

Take `NC(N)=Nc1nc2ccc(Br)cc2c(=O)[nH]1`: the activity score is 11.2%.

For `Cc1ccc(NC(=O)c2sc3nc(N)c(C#N)cc3c2N)cc1`, the activity score was 55.3% (active).

As to `COc1cc(/C=C2/SC(=S)N(Cc3ccccc3)C2=O)cc(OC)c1O`, the activity score was 425% (active).

For the molecule `NC(=O)c1oc2ccccc2c1NC(=O)CS(=O)(=O)c1ccccc1`, the activity score is 13.3%.

Regarding `COc1ccc(-c2nn(-c3ccccc3)cc2CN2CCCO2)c(F)c1`, the activity score was 0.939%.

Consider `COCCCNC(NC(=O)c1ccc(C)cc1)C(Cl)(Cl)Cl` (stereo not given), for which the activity score was 8.69%.

For `S=c1[nH]cc(-c2ccc(Cl)cc2)n1-c1ccccc1`, the activity score was -13.1%.

Regarding `CC(/C=C/C1(O)C(C)CC(=O)CC1(C)C)OC1OC(CO)C(O)C(O)C1O` (stereo not given), the activity score is 14.6%.

Take `COc1ccccc1N1CCN(C(=O)c2cc(=O)c3cc(C)cc(C)c3o2)CC1`: the activity score was -11.1%.

As for `COc1ccc(/C=N/Nc2nc(-c3ccc(C)cc3)c(C#N)c(=O)[nH]2)cc1`, the activity score is -16.1%.

For the molecule `COc1ccccc1C(=O)NNC(=O)CCN1C(=O)/C(=C\c2ccccc2)SC1=S`, the activity score was -4.37%.

For `O=C(c1[nH]ncc1-c1ccc(Cl)cc1)C1CO1` (stereo not given), the activity score was 19.5%.

`CN(Cc1nc(-c2cnccn2)no1)Cc1n[nH]c2c1CCCCC2`: the activity score is -15.8%.

Regarding `COc1ccccc1OCC(=O)Nc1ccccc1C(=O)NC1CC1`, the activity score is -4.06%.

For the molecule `Cc1ccc(NC(=O)CN2CCc3ccccc3C2)cc1C`, the activity score is -2.27%.

Take `O=C1c2ccccc2C(=O)N1Cc1cc(-c2ccccc2Cl)no1`: the activity score is 16.1%.

For the molecule `N/C(=N\S(=O)(=O)c1cc(C(F)(F)F)cc(C(F)(F)F)c1)c1cccs1`, the activity score is 23.1%.

`COc1cccc(NC(=O)Cn2c3ccc(F)cc3c3nc4n(c(=O)c32)CCS4)c1`: the activity score is -13.2%.

Take `COc1ccc(NC(=O)c2cccc(Cl)c2)c[n+]1[O-]`: the activity score was 10.9%.

In the case of `CN(C)C(=O)c1ccc(NC(=O)c2ccccc2-c2ccccc2)cc1`, the activity score was -1.15%.

Turning to `O=C(c1snnc1-c1ccccc1)N1CCOCC1`, the activity score is 18.7%.
